# Unmarked numbers belong to inactive results. Inconclusive results are not listed. Where a call stands in place of a potency, no number is given. Activity calls are given as the source filed them. Unless noted, the call rests on the fitted dose curve; in most records, active means well fitted curve in the direction sought with a large enough effect; inconclusive means small, poorly fitted or top-dose-only effect, or another doubt; inactive means no such curve, though single readings can be large; an effect the other way counts as inactive or inconclusive.
# Tests used:
# [1] = target: Cytochrome P450 3A4 (Homo sapiens) (UniProt P08684); assay: qHTS Assay for Activators of Cytochrome P450 3A4 (AID 885); further: nearly all actives have a fitted effect of over 65% in size
# Procedure, shortened: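 Quantitative HTS format: compounds preincubated with 20nM human CYP3A4 and Luciferin-PPXE substrate at KM, reaction started by NADPH regeneration, stopped after 60 min, luciferase luminescence read 20 min later.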
# [2] = target: Ubiquitin carboxyl-terminal hydrolase 1 (Homo sapiens) (UniProt O94782); assay: Inhibitors of USP1/UAF1: Pilot qHTS (AID 504865);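 further: rhodamine fluorescence freed from ubiquitin-rhodamine substrate followed over time; top concentration of the series differs between compounds; nearly all actives have a fitted effect of over 35% in size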
# Procedure, shortened: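 1nM USP1/UAF1 + cpd, 15 min RT; start w/ Ub-Rho 150nM final; kinetic FL 480/540 nm, 6 reads q60 s. Buffer 50mM HEPES pH 7.8, 0.5mM EDTA, 1mM TCEP, 0.01% Tween-20, 0.1 mg/ml BSA.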
# [3] = target: DNA dC->dU-editing enzyme APOBEC-3G (Homo sapiens) (UniProt Q9HC16); assay: qHTS for inhibitors of Vif-A3G interactions: Validation (AID 588379)
# Procedure, shortened: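 HeLa cells stably expressing Vif and A3G-eYFP, 700 cells/well, incubated overnight at 37 deg C, then exposed to compound overnight at 37 deg C. Inhibition of Vif-mediated degradation read as increased yellow fluorescence (Ex 488/Em 500-530) by laser-scanning cytometry.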
# [4] = test system: Zika virus NS2B-NS3 protease; assay: Primary screen GU AMC qHTS for Zika virus inhibitors (AID 1347154); further: nearly all actives have a fitted effect of over 70% in size
# Procedure, shortened: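 Unlinked Zika NS2B hydrophilic domain–NS3 protease complex at 25 nM in 10 mM Tris-HCl pH 8.0, 0.01% Tween 20, with an AMC peptide substrate. Fluorescence change (340/450 nm) over 15 min at room temperature, normalized to controls, fitted to 4-parameter Hill.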
# [5] = Primary qHTS for small molecule stabilizers of the endoplasmic reticulum resident proteome: Secreted ER Calcium Modulated Protein (SERCaMP) assay (AID 1508630)
# Procedure, shortened: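 GLuc-SERCaMP-expressing SH-SY5Y cells, pretreated 16 h with compound, are challenged with thapsigargin to empty ER calcium stores; after 4 h, coelenterazine is added directly to the medium and luminescence is imaged.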
# [6] = target: Glucocorticoid receptor (Homo sapiens) (UniProt P04150); assay: GR-GFP Redistribution (AID 450;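 active means compounds whose dose series gives a full or clear partial fitted curve of increased nuclear translocation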; further: potency means the concentration at half of the fitted maximal effect); settings: U2OS GR-GFP nuclear translocation, laser cytometry, 2 h
# [7] = target: Glucocorticoid receptor (Homo sapiens) (UniProt P04150); assay: GR-EFC Redistribution (AID 451; calls by dose curve; further: potency means the concentration at half of the fitted maximal effect); settings: CHO-K1 GR-EFC translocation, beta-gal luminescence, 2 h
# Procedure, shortened: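 CHO-K1 cells expressing nuclear EA and GR-ED fragments of b-gal; compounds titrated up to 46 uM final, 2 h at 37 C. GR nuclear translocation read as complemented b-gal luminescence after 1 h RT detection.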
# [8] = target: Mitogen-activated protein kinase 10 (Mus musculus) (UniProt Q61831); assay: JNK3 AlphaScreen Assay (AID 530; active means well fitted curve in either direction with a large enough effect, not every such curve was filed as active;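 further: kinase came from lysate of stimulated human HepG2 cells; signal reports phosphorylation of biotinylated GST-cJun 1-79 at Ser73 with 10 µM ATP; series mostly up to about 57 µM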)
# Procedure, shortened: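 qHTS format: compounds tested as titrations against IL-1beta/TNF-alpha-activated HepG2 lysate JNK3 with biotin-GST-cJun substrate and 10 uM ATP at room temperature. Loss of anti-phospho-cJun AlphaScreen signal indicates inhibition.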
# [9] = target: Cytochrome P450 2C19 (Homo sapiens) (UniProt P33261); assay: qHTS Assay for Inhibitors and Substrates of Cytochrome P450 2C19 (AID 899); further: nearly all actives have a fitted effect of over 60% in size
# Procedure, shortened: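 5 nM human CYP2C19 with 10uM Luciferin-H EGE (at KM) in 50mM KPO4, compound preincubated 10 min at 37C, then NADPH regeneration for 60 min at 37C. Luciferin read by luminescence after detection reagent; normalized to 57uM ketoconazole as full inhibition.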
# [10] = target: 3',5'-cyclic-AMP phosphodiesterase 4B (Homo sapiens) (UniProt Q07343); assay: qHTS Assay for Inhibitors of PDE-IV (AID 607; active means well fitted activation curve with a large enough effect in the main read-out, with a control signal flat, not every such curve was filed as active)
# Procedure, shortened: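 Live HEK293 cells with a modified cyclic nucleotide-gated (CNG) channel report intracellular cAMP via membrane-potential dye fluorescence (ex 535/em 590 nm). Endogenous PDE-IV was targeted. Compounds were tested at up to 22.9 uM final; RO 20-1724 100 uM served as control.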
# [11] = target: Guanine nucleotide-binding protein G(i) subunit alpha-1 (Homo sapiens) (UniProt P63096); assay: qHTS Assay for Inhibitors of RGS12 GoLoco Motif Activity (Green Fluorophore) (AID 879);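 further: negative values mean loss of peptide binding seen as reduced polarization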
# Procedure, shortened: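 Fluorescence polarization assay: 50 nM Gαi1 with 10 nM FITC-labeled RGS12 GoLoco peptide in 10 mM Tris pH 7.5, 150 mM NaCl, 0.1 mM GDP, 0.05% NP40, 10 min at room temperature with compound.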
# [12] = target: Muscarinic acetylcholine receptor M1 (Rattus norvegicus) (UniProt P08482); assay: qHTS Assay for Antagonists of Acetylcholine Muscarinic M1 Receptor: Kinetic Measurement of Intracellular Calcium Response (AID 943); further: potency means the concentration at half of the fitted maximal effect; nearly all actives have a fitted effect of over 75% in size
# Procedure, shortened: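 Intracellular calcium flux, recorded with Fluo-4 in a kinetic plate reader, served as signal; the response to carbachol at EC80 (100 nM final) was taken as maximal over minimal fluorescence after a 10 min compound pre-incubation in rat M1-CHO cells.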
# [13] = target: Pyruvate kinase (Leishmania mexicana) (UniProt Q27686); assay: qHTS Validation Assay for Inhibitors of Leishmania Mexicana Pyruvate Kinase (AID 945)
# Procedure, shortened: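 Luminescent ATP detection (PKLight) after a 1 h room-temperature reaction of 0.2 nM LmPYK E451W mutant with 0.5 mM PEP and 0.1 mM ADP at pH 7.2. Activity is normalized to DMSO-only control wells.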
# [14] = target: Pyruvate kinase PKM (Homo sapiens) (UniProt P14618); assay: qHTS Assay for Activators of Human Muscle Pyruvate Kinase (AID 954; active means well fitted curve in the direction sought with a large enough effect, not every such curve was filed as active)
# Procedure, shortened: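 Enzyme was run at intermediate activity so both inhibitors and activators could be detected. ATP formed from ADP and PEP by 0.1 nM human PKM2 during a 1 h room-temperature incubation was quantified by coupled luciferase luminescence.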
# [15] = target: Alpha-galactosidase A (Homo sapiens) (UniProt P06280); assay: Counterscreen for Glucocerebrosidase Inhibitors: qHTS Assay for Human alpha-Galactosidase at pH 4.5 (AID 992)
# Procedure, shortened: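 Read-out is 4-methylumbelliferone fluorescence (365 nm excitation, 440 nm emission) after a pH 10 NaOH/glycine stop. Reactions held 2 nM enzyme and 80 uM substrate at pH 4.5 for 20 min at room temperature.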
# [16] = target: alpha-glucosidase (Oryza sativa, rice) (UniProt Q653V4); assay: Counterscreen for Glucocerebrosidase Inhibitors: qHTS Assay for Rice alpha-Glucosidase at pH 5.0 (AID 997)
# Procedure, shortened: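 Rice alpha-glucosidase (4 nM final) with 400 uM 4-methylumbelliferyl-alpha-D-glucopyranoside in citrate buffer pH 5.0, 20 min at room temperature, stopped at pH 10; fluorescence 365/440 nm, compounds 0.7 nM–77 uM, AC50 from Hill fits.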
# Sequence of Glucocorticoid receptor (Homo sapiens) (P04150 whole entry, looked up, the tested form may be a part): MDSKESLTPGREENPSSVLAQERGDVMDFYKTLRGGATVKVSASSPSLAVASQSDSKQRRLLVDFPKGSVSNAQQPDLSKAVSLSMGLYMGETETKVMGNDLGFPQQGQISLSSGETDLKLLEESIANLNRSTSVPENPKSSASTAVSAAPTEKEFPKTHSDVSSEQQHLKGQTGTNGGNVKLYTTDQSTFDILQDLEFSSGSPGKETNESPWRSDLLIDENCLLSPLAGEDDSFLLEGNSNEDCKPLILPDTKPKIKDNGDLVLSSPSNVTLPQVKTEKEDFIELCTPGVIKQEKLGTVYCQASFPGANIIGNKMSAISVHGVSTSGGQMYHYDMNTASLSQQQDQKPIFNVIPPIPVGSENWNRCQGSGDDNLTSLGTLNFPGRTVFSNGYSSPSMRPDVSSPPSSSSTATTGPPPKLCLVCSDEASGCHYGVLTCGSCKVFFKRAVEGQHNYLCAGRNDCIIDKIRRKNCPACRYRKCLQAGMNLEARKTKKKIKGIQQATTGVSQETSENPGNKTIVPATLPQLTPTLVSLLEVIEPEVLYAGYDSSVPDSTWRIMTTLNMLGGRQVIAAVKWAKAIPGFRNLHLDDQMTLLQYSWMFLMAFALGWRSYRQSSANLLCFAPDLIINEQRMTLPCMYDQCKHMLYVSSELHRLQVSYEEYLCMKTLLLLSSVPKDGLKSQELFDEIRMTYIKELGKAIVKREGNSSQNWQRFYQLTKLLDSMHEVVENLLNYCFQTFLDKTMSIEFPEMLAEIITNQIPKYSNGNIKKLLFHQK
# Sequence of 3',5'-cyclic-AMP phosphodiesterase 4B (Homo sapiens) (Q07343 whole entry, looked up): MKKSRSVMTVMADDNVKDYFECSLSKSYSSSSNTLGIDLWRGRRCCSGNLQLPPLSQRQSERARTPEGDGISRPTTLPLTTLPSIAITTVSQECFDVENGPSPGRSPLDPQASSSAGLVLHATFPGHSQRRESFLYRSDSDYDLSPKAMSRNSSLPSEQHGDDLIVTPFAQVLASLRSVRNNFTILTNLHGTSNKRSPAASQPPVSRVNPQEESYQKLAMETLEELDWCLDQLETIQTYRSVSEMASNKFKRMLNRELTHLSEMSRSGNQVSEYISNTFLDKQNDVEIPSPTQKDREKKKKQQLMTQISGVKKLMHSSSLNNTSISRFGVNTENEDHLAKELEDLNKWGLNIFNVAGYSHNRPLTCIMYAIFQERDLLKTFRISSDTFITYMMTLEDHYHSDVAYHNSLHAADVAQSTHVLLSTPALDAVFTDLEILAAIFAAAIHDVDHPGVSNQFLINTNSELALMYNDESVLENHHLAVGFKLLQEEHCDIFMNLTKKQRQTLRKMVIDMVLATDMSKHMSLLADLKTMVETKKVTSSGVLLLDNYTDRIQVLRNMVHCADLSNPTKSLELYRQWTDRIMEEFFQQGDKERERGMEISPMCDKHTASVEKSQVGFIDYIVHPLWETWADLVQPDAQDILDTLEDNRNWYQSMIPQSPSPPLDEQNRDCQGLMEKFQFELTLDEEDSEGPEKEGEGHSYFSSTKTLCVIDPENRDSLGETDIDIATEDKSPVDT
# Sequence of DNA dC->dU-editing enzyme APOBEC-3G (Homo sapiens) (Q9HC16 whole entry, looked up): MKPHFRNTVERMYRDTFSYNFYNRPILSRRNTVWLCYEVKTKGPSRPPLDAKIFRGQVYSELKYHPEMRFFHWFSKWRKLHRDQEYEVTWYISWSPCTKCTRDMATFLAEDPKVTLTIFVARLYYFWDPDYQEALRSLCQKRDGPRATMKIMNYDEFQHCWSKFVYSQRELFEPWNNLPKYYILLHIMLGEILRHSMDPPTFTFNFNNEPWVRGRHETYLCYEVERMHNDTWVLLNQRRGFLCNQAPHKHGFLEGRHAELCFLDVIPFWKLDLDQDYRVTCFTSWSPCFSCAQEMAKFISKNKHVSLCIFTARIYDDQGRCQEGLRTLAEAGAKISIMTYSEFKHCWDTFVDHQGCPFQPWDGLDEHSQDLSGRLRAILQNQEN
# Sequence of Cytochrome P450 3A4 (Homo sapiens) (P08684 whole entry, looked up): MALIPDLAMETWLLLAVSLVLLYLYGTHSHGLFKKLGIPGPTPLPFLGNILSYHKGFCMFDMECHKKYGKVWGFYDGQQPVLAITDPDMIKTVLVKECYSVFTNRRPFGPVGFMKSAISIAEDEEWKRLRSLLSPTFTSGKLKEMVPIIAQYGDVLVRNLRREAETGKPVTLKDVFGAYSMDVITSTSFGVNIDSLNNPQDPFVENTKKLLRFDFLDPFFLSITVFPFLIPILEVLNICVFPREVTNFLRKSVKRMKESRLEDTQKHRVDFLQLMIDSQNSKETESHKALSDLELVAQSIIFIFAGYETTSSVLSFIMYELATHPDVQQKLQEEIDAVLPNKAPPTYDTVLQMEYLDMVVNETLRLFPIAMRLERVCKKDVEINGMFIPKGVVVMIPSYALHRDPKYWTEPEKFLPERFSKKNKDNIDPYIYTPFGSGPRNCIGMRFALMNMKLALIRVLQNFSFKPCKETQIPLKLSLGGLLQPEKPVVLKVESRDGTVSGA
# Sequence of Ubiquitin carboxyl-terminal hydrolase 1 (Homo sapiens) (O94782 whole entry, looked up): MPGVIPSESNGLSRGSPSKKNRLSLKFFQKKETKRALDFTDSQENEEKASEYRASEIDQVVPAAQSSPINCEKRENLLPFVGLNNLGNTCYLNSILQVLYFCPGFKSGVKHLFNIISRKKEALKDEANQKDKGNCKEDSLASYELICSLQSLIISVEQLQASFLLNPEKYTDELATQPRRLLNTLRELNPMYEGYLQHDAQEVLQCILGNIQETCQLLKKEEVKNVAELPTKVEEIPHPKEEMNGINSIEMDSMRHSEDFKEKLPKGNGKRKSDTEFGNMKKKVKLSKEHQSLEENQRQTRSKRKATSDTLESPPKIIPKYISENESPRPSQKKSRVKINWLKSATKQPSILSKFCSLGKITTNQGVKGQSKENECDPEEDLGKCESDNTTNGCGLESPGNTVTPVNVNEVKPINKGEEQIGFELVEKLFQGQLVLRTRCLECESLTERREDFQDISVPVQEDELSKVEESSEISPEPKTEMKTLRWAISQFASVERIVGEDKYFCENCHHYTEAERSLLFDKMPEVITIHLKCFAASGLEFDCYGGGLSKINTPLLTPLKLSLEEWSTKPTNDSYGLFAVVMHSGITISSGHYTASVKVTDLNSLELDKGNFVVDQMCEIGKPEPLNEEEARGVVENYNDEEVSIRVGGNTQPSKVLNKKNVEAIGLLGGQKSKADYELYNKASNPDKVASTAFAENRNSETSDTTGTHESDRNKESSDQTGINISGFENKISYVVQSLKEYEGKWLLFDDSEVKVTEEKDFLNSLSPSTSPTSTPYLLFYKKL
# Sequence of Pyruvate kinase PKM (Homo sapiens) (P14618 whole entry, looked up): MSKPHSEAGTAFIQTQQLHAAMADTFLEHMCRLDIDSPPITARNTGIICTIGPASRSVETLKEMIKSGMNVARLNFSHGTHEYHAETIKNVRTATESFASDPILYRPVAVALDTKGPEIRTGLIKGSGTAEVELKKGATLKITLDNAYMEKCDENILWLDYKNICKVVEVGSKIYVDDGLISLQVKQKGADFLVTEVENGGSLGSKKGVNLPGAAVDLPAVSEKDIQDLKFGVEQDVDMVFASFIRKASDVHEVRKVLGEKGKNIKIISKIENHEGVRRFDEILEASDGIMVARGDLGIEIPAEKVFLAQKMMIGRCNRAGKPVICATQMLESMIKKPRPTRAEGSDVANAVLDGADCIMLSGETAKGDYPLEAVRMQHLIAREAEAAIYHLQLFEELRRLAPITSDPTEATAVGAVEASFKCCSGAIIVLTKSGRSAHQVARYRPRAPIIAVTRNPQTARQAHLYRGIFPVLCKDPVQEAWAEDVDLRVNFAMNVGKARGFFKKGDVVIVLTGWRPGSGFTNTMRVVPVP
# Sequence of Guanine nucleotide-binding protein G(i) subunit alpha-1 (Homo sapiens) (P63096 whole entry, looked up): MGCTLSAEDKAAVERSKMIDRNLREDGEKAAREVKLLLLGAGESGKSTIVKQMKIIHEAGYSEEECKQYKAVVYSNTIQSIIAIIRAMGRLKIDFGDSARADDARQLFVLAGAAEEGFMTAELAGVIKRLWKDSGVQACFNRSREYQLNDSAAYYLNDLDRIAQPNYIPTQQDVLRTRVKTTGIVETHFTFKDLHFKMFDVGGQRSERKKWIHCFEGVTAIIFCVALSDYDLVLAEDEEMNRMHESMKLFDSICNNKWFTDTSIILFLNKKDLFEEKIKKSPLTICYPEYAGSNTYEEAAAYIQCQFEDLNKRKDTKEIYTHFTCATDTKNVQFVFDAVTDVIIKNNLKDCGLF
# Sequence of Cytochrome P450 2C19 (Homo sapiens) (P33261 whole entry, looked up): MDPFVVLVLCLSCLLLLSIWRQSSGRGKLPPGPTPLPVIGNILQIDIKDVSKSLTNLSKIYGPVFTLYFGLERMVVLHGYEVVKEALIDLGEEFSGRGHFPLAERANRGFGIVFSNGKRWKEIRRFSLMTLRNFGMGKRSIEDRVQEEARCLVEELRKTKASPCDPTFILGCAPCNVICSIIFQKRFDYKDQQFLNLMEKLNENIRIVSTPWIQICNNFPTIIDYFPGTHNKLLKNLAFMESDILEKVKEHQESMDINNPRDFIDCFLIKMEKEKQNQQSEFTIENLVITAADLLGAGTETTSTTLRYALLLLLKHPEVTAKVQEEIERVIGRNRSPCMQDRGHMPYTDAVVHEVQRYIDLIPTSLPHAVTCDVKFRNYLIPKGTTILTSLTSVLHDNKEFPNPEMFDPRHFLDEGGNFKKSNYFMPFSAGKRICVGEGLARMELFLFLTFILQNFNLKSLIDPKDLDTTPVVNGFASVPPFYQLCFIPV
# Sequence of Alpha-galactosidase A (Homo sapiens) (P06280 whole entry, looked up): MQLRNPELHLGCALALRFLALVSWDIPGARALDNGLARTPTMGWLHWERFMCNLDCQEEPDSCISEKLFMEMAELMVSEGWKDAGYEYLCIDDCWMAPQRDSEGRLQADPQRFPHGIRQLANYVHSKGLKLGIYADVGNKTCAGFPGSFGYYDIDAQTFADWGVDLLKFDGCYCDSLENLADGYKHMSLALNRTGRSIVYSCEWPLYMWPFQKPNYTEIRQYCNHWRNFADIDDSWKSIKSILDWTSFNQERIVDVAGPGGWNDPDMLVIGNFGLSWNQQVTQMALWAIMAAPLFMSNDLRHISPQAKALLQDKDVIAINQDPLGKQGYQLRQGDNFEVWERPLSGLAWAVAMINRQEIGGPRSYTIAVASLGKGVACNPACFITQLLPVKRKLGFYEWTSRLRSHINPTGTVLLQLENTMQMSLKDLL
compound,measurement,setting,value
COc1ccc2[nH]cc(CC(N)C(=O)O)c2c1 (configuration not stated),Potency,[1],inactive
same,Potency,[2],inactive
same,Potency,[3],inactive
same,Potency,[4],inactive
same,Potency,[5],inactive
O=C(O)[C@H]1CN[C@H](C(=O)O)C1,Potency,[6],> 46 µM
same,Potency,[7],> 46 µM
same,Potency,[8],inactive
same,Potency,[9],inactive
same,Potency,[2],inactive
same,Potency,[3],inactive
same,Potency,[4],inactive
same,Potency,[5],inactive
CCCCCCCCCCCCCCCC(=O)O[C@H](CC(=O)O)C[N+](C)(C)C,Potency,[6],> 46 µM
same,Potency,[7],> 46 µM
same,Potency,[8],inactive
same,Potency,[10],inactive
same,outcome,[11],inactive
same,Potency,[12],5.62 µM (active)
same,Potency,[13],inactive
same,outcome,[14],inactive
same,outcome,[15],inactive
same,outcome,[16],inactive
same,Potency,[3],inactive
same,Potency,[4],inactive
same,Potency,[5],inactive
COc1ccccc1N1CCN(CCn2c(=O)[nH]c3c([nH]c4ccccc43)c2=O)CC1,Potency,[6],> 46 µM
same,Potency,[7],> 46 µM
same,Potency,[8],inactive
same,Potency,[10],inactive
same,Potency,[1],inactive
same,Potency,[3],inactive
same,Potency,[4],inactive
same,Potency,[5],inactive
COc1ccc(NC(=O)c2ccc(-c3ccc(-c4noc(C)n4)cc3C)cc2)cc1OCCN(C)C,Potency,[6],> 46 µM
same,Potency,[8],inactive
same,Potency,[1],inactive
same,Potency,[3],inactive
same,Potency,[4],inactive
same,Potency,[5],inactive
Cc1ccc(-c2nn(CC(C)(C)C)c3ncnc(N)c23)cc1,Potency,[6],> 46 µM
same,Potency,[7],> 46 µM
same,Potency,[8],inactive
same,Potency,[3],inactive
same,Potency,[4],inactive
same,Potency,[5],inactive
N=C(N)S/C=C\C(=O)O,Potency,[6],> 46 µM
same,Potency,[7],> 46 µM
same,Potency,[8],inactive
same,Potency,[3],inactive
same,Potency,[4],inactive
same,Potency,[5],inactive
